Results filed as inconclusive are left out. Unmarked numbers belong to inactive results. Calls of active or inactive are those of the source. Unless noted, calls come from the whole dose curve.
Columns and labels:
[1] = Cell Viability - BJ (AID 421); conditions: BJ fibroblast viability, qHTS;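 note: potency is the fitted concentration of half-maximal effect; cells exposed to compound for 40 hours at 37 °C before readout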
How it was run: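 Cytotoxicity in human BJ foreskin fibroblasts is scored as loss of cellular ATP after a 40-hour exposure, measured by luciferase luminescence. Controls are DMSO and 100 uM tamoxifen.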

[2] = Cell Viability - Jurkat (AID 426;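 active = dose-dependent loss of cell ATP signal giving a full or clear fitted curve, ranked by lower potency value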; note: potency is the fitted concentration of half-maximal effect); conditions: qHTS
How it was run: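 Jurkat (clone E6-1, human T-cell leukemia) cells, 5000/well in complete medium, were exposed to compound for 40 hr at 37 °C. Viability was read as intracellular ATP by CellTiter-Glo luminescence; AC50 came from Hill fits of concentration-response data.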

[3] = Cell Viability - Hek293 (AID 427;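 active = compounds whose dose-response curve shows a full or clear partial loss of cell viability, called from curve shape rather than a numeric limit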;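 note: potency is the fitted concentration of half-maximal effect; cells exposed to compound for 40 hours at 37 °C before reading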); conditions: qHTS
How it was run: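 qHTS, human embryonic kidney (adenovirus-transformed) cells; 40 hr cpd, 37 °C; CellTiter-Glo ATP luminescence. Norm: DMSO = 0, 100 uM tamoxifen = 100% inhibition. Hill-fit AC50.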

[4] = Cell Viability - HepG2 (AID 433); conditions: qHTS;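 note: potency is the fitted concentration of half-maximal effect; potency for ATP loss meaning cytotoxicity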
How it was run: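 ATP luminescence (CellTiter-Glo) after 40 h compound exposure, 37 °C, HepG2, 1500 cells/well, complete medium. Normalized: DMSO = basal, 100 uM tamoxifen = 100% inhibition. AC50 via standard Hill equation.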

[5] = Cell Viability - MRC5 (AID 434); conditions: MRC5 lung fibroblast viability, qHTS;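 note: potency is the fitted concentration of half-maximal effect; potency reflects cytotoxicity seen as loss of intracellular ATP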
How it was run: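 qHTS cytotoxicity in human lung fibroblast MRC5 cells; 40 hr treatment, 37 °C; cellular ATP by luciferase luminescence; DMSO = 0%, 100 uM tamoxifen = 100% inhibition; Hill-fit AC50.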

[6] = Cell Viability - SK-N-SH (AID 435); conditions: SK-N-SH neuroblastoma cell viability qHTS; note: potency is the fitted concentration of half-maximal effect
How it was run: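 CellTiter-Glo ATP luminescence, 20 min RT read; cells pre-plated 5 hr, compound 40 hr at 37 °C, 1500 cells/well, complete medium. Normalized DMSO = 0, 100 uM tamoxifen = 100% inhibition; Hill-fit AC50.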

[7] = molecular target: Mitogen-activated protein kinase 10 (Mus musculus) (UniProt Q61831); assay: JNK3 AlphaScreen Assay (AID 530; active = well fitted curve in either direction with a large enough effect, not every such curve was filed as active;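 note: kinase came from lysate of stimulated human HepG2 cells; signal reports phosphorylation of biotinylated GST-cJun 1-79 at Ser73 with 10 µM ATP; % is set by controls: 0 for no effect and ±100 for the full control effect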); conditions: JNK3 lysate, c-Jun phosphorylation; series mostly up to 57.1 µM
How it was run: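 Room-temperature AlphaScreen kinase assay; pre-activated HepG2 lysate as JNK3 source, biotin-GST-cJun(1-79) substrate, 10 uM ATP, compound 15 min preincubation.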

[8] = Cell Viability - N2a (AID 540; active = well fitted curve in the direction sought with a large enough effect; an effect the other way counts as inactive or inconclusive;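 note: plate controls were DMSO alone for no effect and tamoxifen control for full effect; nearly all actives have a fitted effect of over 45% in size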); conditions: N2a mouse neuroblastoma cell viability; activity change, negative = cytotoxicity: at 92.2 µM (top of the series)
How it was run: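 Mouse neuroblastoma N2a cells (1500/well) were preincubated 5 hr at 37 °C, then exposed to compounds for 40 hr at 37 °C in complete medium. Viability was read as intracellular ATP by CellTiter-Glo luminescence; AC50 from Hill fits.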

[9] = Cell Viability - NIH 3T3 (AID 541; active = well fitted curve in the direction sought with a large enough effect; an effect the other way counts as inactive or inconclusive;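 note: plate controls were DMSO alone for no effect and tamoxifen positive control for full effect; nearly all actives have a fitted effect of over 25% in size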); conditions: NIH 3T3 cell viability, qHTS; activity change, negative = cytotoxicity: at 92.2 µM (top of the series)
How it was run: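 NIH 3T3 mouse embryo fibroblasts (1000 cells/well) were plated in complete medium and treated with compound for 40 hr at 37 °C. Viability was read as intracellular ATP by CellTiter-Glo luminescence; AC50 values came from Hill-equation fits of concentration-response data.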

[10] = Cell Viability - HUV-EC-C (AID 542; active = well fitted curve in the direction sought with a large enough effect; an effect the other way counts as inactive or inconclusive; note: % is set by controls: 0 for no effect and ±100 for the full control effect; nearly all actives have a fitted effect of over 35% in size); conditions: HUV-EC-C endothelial cell viability, qHTS; series mostly up to 92.2 µM
How it was run: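 HUV-EC-C normal human vascular endothelial cells, 1000 cells/well, pre-incubated 5 hr at 37 °C, then exposed to compounds for 40 hr at 37 °C in complete medium. Viability measured as intracellular ATP by CellTiter-Glo luminescence; AC50 from Hill fits.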

Row | Compound | Potency [1] [µM] | Potency [2] | Potency [3] [µM] | Potency [4] [µM] | Potency [5] [µM] | Potency [6] [µM] | outcome [7] | activity change, negative = cytotoxicity [8] [%] | Potency [9] | Potency [10]
1 | C=C(C)C(N)=O | > 92 | > 92 µM | > 92 | > 92 | > 92 | > 92 | inactive | -7.09 | inactive | inactive
2 | Cc1ccc(C#N)cc1 | > 92 | > 92 µM | > 92 | > 92 | > 92 | > 92 | inactive | 6 | inactive | inactive
3 | CC(C)c1ccccc1 | > 92 | > 92 µM | > 92 | > 92 | > 92 | > 92 | inactive | -8.99 | inactive | inactive
4 | NC(=O)CCCCC(N)=O | > 92 | > 92 µM | > 92 | > 92 | > 92 | > 92 | inactive | -5.03 | inactive | inactive
5 | Cc1ccc2nc(-c3ccc(N)cc3)sc2c1S(=O)(=O)O | > 92 | > 92 µM | > 92 | > 92 | > 92 | > 92 | inactive | 3.3 | inactive | inactive
6 | Cc1cccc(C)c1 | > 92 | > 92 µM | > 92 | > 92 | > 92 | > 92 | inactive | 2.48 | inactive | inactive
7 | O=Nc1ccc(NO)cc1 | > 92 | 51.1 µM (active) | > 92 | > 92 | > 92 | > 92 | inactive | 16.3 | inactive | inactive
8 | COc1ccc(N)c(C)c1 | > 92 | > 92 µM | > 92 | > 92 | > 92 | > 92 | inactive | 11.2 | inactive | inactive
9 | Cc1ccc(C)c([N+](=O)[O-])c1 | > 92 | > 92 µM | > 92 | > 92 | > 92 | > 92 | inactive | 2.29 | inactive | inactive
10 | CC(=O)c1cc(C)oc1C | > 92 | > 92 µM | > 92 | > 92 | > 92 | > 92 | inactive | -1.61 | inactive | inactive
11 | O=Cc1ccc(Cl)cc1 | > 92 | > 92 µM | > 92 | > 92 | > 92 | > 92 | inactive | -2.43 | inactive | inactive
12 | O=C(O)c1c(Cl)cccc1Cl | > 92 | > 92 µM | > 92 | > 92 | > 92 | > 92 | inactive | -6.78 | inactive | inactive
13 | O=[N+]([O-])c1ccc2nc[nH]c2c1 | > 92 | > 92 µM | > 92 | > 92 | > 92 | > 92 | inactive | 4.31 | inactive | inactive
